# Active and inactive are the calls of the source.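 The calls were made as follows: active = viability increase at or above a cutoff of the median across tested compounds plus 3 SD (cut at about 8.5% in these data, passing the limit was not always enough); inconclusive = some gains above the cutoff, reason not given; inactive = the rest.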
# Assay: viability gain of MRP-1-high H69AR cells under doxorubicin, pilot screen, MRP-1 activator project, CellTiter-Glo, duplicate (AID 807);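 also: compound pretreatment 18-22 h then 72 h combined with doxorubicin; 0% = doxorubicin alone and 100% = vehicle without doxorubicin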
# Conditions: H69AR viability with doxorubicin, CellTiter-Glo luminescence; at 10 µM; hits give high values
row,SMILES,viability increase
1,COc1ccc(N2Cc3cccc(C(=O)N4CCN(C(=O)c5ccco5)CC4)c3C2=O)cc1,-1.86% (inactive)
2,O=C(Nc1nc(-c2cccs2)cs1)c1ccc(S(=O)(=O)N2CCCCC2)cc1,-3.02% (inactive)
3,CN1CCN(C(=O)C2CCC(CNS(=O)(=O)c3cccc4cccnc34)CC2)CC1 (stereo not given),-0.86% (inactive)
4,CCOc1ccc(CC(=O)Nc2c(C(N)=O)oc3ccc(Br)cc23)cc1OCC,-5.14% (inactive)
5,CCC(C)(C(=O)NC1CCCCC1)N(Cc1ccco1)C(=O)CNC(=O)c1ccccc1 (stereo not given),-3.39% (inactive)
6,COC(=O)c1nc2cc(C)ccn2c1F,-1.42% (inactive)
7,CN(CC(=O)N1CCCCCC1)S(=O)(=O)c1cccc2cccnc12,-4.51% (inactive)
8,CN(C)c1nc(Oc2ccc(/C=N/O)cc2)nc(N(C)C)n1,-2.72% (inactive)
9,COc1ccc(Br)cc1S(=O)(=O)N1CCN=C1C,-1.79% (inactive)
10,COc1ccc(COC(=O)C2=C(C)NC(=O)NC2c2ccc(O)c(OC)c2)cc1 (stereo not given),3.03% (inactive)
11,COc1ccc(-c2nc(Cn3c(SCc4cccc(F)c4)nc4ccncc43)c(C)o2)cc1OC,-3.1% (inactive)
12,COc1ccc(-c2nnc(COc3ccc4ccccc4c3)o2)cc1OC,-0.12% (inactive)
13,O=C(Cn1ncc2c1-c1ccccc1OC2)Nc1ccc(S(=O)(=O)N2CCCCC2)cc1,-2.69% (inactive)
14,CCNS(=O)(=O)c1ccc(NC(=O)c2cccnc2)cc1,0.48% (inactive)
15,CCCCCCSc1nc2c(c(=O)[nH]c(=O)n2C)n1C,-4.63% (inactive)
